Only some compounds are listed: those with a hit (about 3% of all), similar ones and a draw of the others.
PfHsp90 set2: growth inhibition of PfHsp90-expressing yeast, primary screen, antimalarial PfHsp90 inhibitor project, S. cerevisiae, BacTiter-Glo luminescence, single point, set 2 | BacTiter-Glo ATP, 48 h; yeast lacking PDR1 and PDR3 efflux regulators | inhibition, % at 9.4 µM | 0.32% of 310,000 active | AID 504621, 2011;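 active means every replicate shows inhibition above about 80%, whatever the replicate mean, limit read from the data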;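 further: 0% = DMSO neutral controls and 100% = 20 µM radicicol positive controls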
esBAF inh: Bmi1 luciferase reporter increase in mESCs, primary screen, esBAF inhibitor project, mouse ES cells, Bmi1 luciferase knock-in, single point | reporter increase, % at 12.5 µM | 24 h; 100% = twice the neutral-well signal | 2% of 350,000 active | AID 602393, 2012; in the data active means activation above about 40%;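 further: 0% = median of the plate's neutral control wells and 100% = double that signal; a rise in the Bmi1 reporter signal indicates esBAF inhibition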
MITF act: activators of MITF-driven TRPM1 promoter reporter, primary screen, cell-based, SK-MEL-5, luciferase, single point | SK-MEL-5 TRPM1-promoter luciferase, 24 h; % of positive control, neutral wells = 0 | activation, % at 12.5 µM | 0.75% of 300,000 active;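 active means mean activation of at least 80% with every replicate also reaching 80%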;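 further: 0% = neutral control wells and 100% = parthenolide positive control wells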
Vif imaging: HIV Vif self-association inhibitors, primary screen, imaging, HEK293T, single point. HEK293T cells, Vif self-association by quenched fluorescence, 24 h. 0.35% of 340,000 active. inhibition, % at 7.49 µM; in the data active means inhibition above about 50%, passing the limit was not always enough
N-glyco inh: increase of ERlucT glycosylation luciferase signal, primary screen, N-linked glycosylation inhibitor project, D54 ERlucT cells, luminescence, set 2 | D54 ERlucT glycosylation luciferase reporter, 24 h; percent of 100 nM tunicamycin response | reporter increase, % at 12.5 µM | 0.23% of 360,000 active;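 active means mean luciferase reporter signal, scaled so untreated is 0 and the glycosylation-blocking control 100, at or above a set limit in every replicate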;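 further: luciferase carries N-glycosylation sites so blocking glycosylation raises the light; 0% = median of neutral control wells and 100% = median of 100 nM tunicamycin wells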
Wnt bcat act: Wnt/beta-catenin pathway activators, primary screen, cell-based, plate reader, single point; Wnt/beta-catenin reporter cell assay, activator; 1.2% of 300,000 active; activation, % at 9.35 µM; AID 743398, 2014; in the data active means activation above about 30%, passing the limit was not always enough;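 further: 0% = neutral control wells and 100% = positive control wells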
The depositor's hits bear a star; u = inconclusive; x = no result shown.

SMILES | PfHsp90 set2 | esBAF inh | MITF act | Vif imaging | N-glyco inh | Wnt bcat act
CSc1ccccc1NC(=S)NCc1ccc(Cl)cc1 | 14.3 | 58.9* | 7.1 | -8.5 | -2.7 | 12.6
CCN1CCN(Cc2ccc(NC(=O)c3cc(NC(=O)c4cc(-c5ccc(OC)cc5)n[nH]4)cc(OC)c3)cc2C(F)(F)F)CC1 | 1.2 | -87.7 | -98.4 | 1.3 | -7.4 | -29.5
S=C(NCCc1ccccc1)NCC(c1ccco1)N1CCCCC1 (stereo not given) | 15.5 | x | 5.6 | 29.2 | -3.0 | -0.3
C[C@H]1CN([C@@H](C)CO)C(=O)c2cccc(NC(=O)Nc3ccc(F)cc3)c2O[C@H]1CN(C)C(=O)Nc1ccccc1 | x | -1.5 | x | x | x | x
COc1cc(OC)c2c(=O)cc(-c3ccccc3)oc2c1 | 3.5 | 35.6 | 47.1 | 2.6 | 9.5 | 52.3*
CC(=O)Nc1ccc(N=Nc2c(C)[nH]n(C(N)=S)c2=O)cc1 | x | 49.2* | 5.7 | 12.1 | 1.7 | 12.7
O=C(CCCOC(=O)c1ccc(O)cc1)c1ccccc1 | -2.3 | 43.0* | 24.4 | 3.5 | -4.0 | -3.4
COc1ccc(N=Nc2c(N)nn(C)c2N)cc1 | -19.0 | 44.5* | 54.6 | -8.7 | -1.1 | 8.9
Cc1ccc(SCCSc2nc(C)cc(=O)[nH]2)cc1 | 5.0 | 34.0 | 53.4 | -4.8 | 2.7 | 33.9*
Fc1ccc(-c2ccc3nccn3c2)cc1Cl | x | 9.4 | x | -1.5 | 0.1 | -0.5
O=C(Nc1ccc(N2CCCCC2)c(Cl)c1)c1ccc2c(c1)OCCO2 | -5.5 | 52.3* | x | -14.5 | -6.2 | 14.4
Cc1[nH]n(-c2ccccc2)c(=O)c1N=Nc1ccc(F)cc1 | -87.7 | 29.5 | 15.0 | 2.7 | 0.3 | 1.9
Cc1ccc(C)c(OCC(=O)Nc2cccc(C(=O)O)c2)c1C | x | u | x | -12.8 | 1.8 | 37.2*
COc1ccc2cc(-c3nc4ccccc4n3C)c(=O)oc2c1 | -8.7 | 87.0* | 90.4* | -6.0 | -2.6 | 13.1
Nc1cc(-c2ccc(Cl)cc2)nn1-c1ccccc1 | x | 58.0* | 119.1* | 1.2 | -1.3 | 48.6*
CCOC(=O)/C(C#N)=C1/C=C(C)c2ccccc2N1 | -9.2 | x | 2.0 | -3.2 | 2.3 | 0.0
CN(C)C=Nc1c(Br)cc(Br)c2nonc12 | 3.1 | 2.6 | 17.2 | 69.6* | 3.8 | 0.5
CC1CC(C)CN(C(=S)Nc2ccc(OC(F)F)cc2)C1 (stereo not given) | -21.0 | x | 2.7 | -3.2 | -1.7 | -1.3
OCCc1ccc(-c2ccc(Cl)cc2)o1 | -9.7 | 51.6* | 53.9 | -1.1 | 0.6 | 1.0
COc1cc(Cl)ccc1OCc1cc(C(=O)N2CCCCCCC2)no1 | -3.9 | 13.5 | 3.2 | -12.3 | 1.5 | 4.0
CO[C@@H]1CC[C@H]2CCOc3c(C#N)cccc3C(=O)N(C)CCCC(=O)N(C)C[C@@H]1O2 | x | -2.0 | x | x | x | x
COc1ccc(/C=C/c2nc(-c3ccccc3O)n[nH]2)cc1 | 4.2 | x | 42.5 | -4.2 | -7.7 | 38.0*
Cc1ccc(-c2csc(-c3ccncc3)n2)cc1 | -32.1 | x | 59.1 | x | 0.3 | 10.6
CC(=O)Nc1ccc(NC(=O)CCCc2ccccc2)cc1 | 6.8 | 1.1 | 12.2 | 0.2 | 0.9 | x
CSc1nc(N)nc(SCC(=O)OC(C)C)c1C#N | 14.8 | 3.7 | x | 2.8 | 1.6 | 17.3
COc1ccc(C(=O)Cn2nnc(-c3cccs3)n2)cc1 | -79.3 | 7.6 | x | -2.0 | 1.6 | 51.0*
COc1ccc(NC(=O)Nc2ccc3c(c2)C(=O)N([C@@H](C)CO)C[C@@H](C)[C@@H](CN(C)Cc2ccc4c(c2)OCO4)OCCCC[C@@H](C)O3)cc1 | x | 2.3 | x | x | x | x

Screens deposited in PubChem by Broad Institute.
